High-throughput results from PubChem BioAssay.
Only some compounds are listed: those with a hit (about 9.2% of all), similar ones and a draw of the others.
HPGD block – inhibitors of human 15-hydroxyprostaglandin dehydrogenase (HPGD); purified HPGD, NADH fluorescence kinetic, PGE2 substrate; Potency, µM, for inactives: at the top dose activity change, negative = inhibition, usual class: inhibitors; hit rate 4.3% among 150,000; AID 894; note: % is set by controls: 0 for no effect and ±100 for the full control effect
Target sequence (P15428 whole entry, looked up): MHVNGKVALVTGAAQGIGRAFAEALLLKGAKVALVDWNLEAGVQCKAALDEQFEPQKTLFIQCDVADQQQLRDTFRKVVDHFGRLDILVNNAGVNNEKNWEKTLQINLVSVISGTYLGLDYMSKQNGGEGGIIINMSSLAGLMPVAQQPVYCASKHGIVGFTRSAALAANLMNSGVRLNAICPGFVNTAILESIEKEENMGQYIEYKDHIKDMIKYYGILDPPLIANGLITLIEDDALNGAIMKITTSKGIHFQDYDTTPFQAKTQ
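20 nM HPGD preincubated 15 min at room temperature with compound in 50 mM Tris-HCl pH 8, 0.01% Tween 20. Started with 1 mM NAD+ and 30 uM prostaglandin E2; NADH fluorescence (360/450 nm) read 5 times over 30-s intervals, last minus first.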
LMNA splice mod – LMNA splicing modulation; HeLa LMNA splicing GFP/RFP minigene ratio, 48 h; Potency, µM (doses to about 46.1 µM), inactives show at the top dose ratio change, negative = inhibition, hits mostly inhibitors; hit rate 0.01% among 200,000; AID 1487; active = well fitted inhibition curve with a large enough effect in the signal ratio, with a control signal flat, not every such curve was filed as active; inconclusive = small, poorly fitted or top-dose-only effect, or effect the other way, or a change in a side signal; the % refers to the signal ratio; note: % is set by controls: 0 for no effect and ±100 for the full control effect
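S3 HeLa cells stably expressing lamin A-EGFP splicing minigene plus DsRed2, 600 cells/well, 48 h compound exposure at 37C. Laser-scanning cytometry; analysed as GFP (500-530 nm)/RFP (575-640 nm) total intensity ratio; 0.5% DMSO vehicle.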
ALDH1A1 inh – blocks purified human ALDH1A1 activity; P00352; Purified ALDH1A1, NADH fluorescence, propionaldehyde substrate; Potency, µM (doses to about 75.3 µM), for inactives: at the highest dose activity, negative = inhibition, actives largely listed as inhibitors; hit rate 7.3% among 220,000; AID 1030;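 note: plate controls were no enzyme wells and a reference inhibitor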
Target sequence (P00352 whole entry, looked up): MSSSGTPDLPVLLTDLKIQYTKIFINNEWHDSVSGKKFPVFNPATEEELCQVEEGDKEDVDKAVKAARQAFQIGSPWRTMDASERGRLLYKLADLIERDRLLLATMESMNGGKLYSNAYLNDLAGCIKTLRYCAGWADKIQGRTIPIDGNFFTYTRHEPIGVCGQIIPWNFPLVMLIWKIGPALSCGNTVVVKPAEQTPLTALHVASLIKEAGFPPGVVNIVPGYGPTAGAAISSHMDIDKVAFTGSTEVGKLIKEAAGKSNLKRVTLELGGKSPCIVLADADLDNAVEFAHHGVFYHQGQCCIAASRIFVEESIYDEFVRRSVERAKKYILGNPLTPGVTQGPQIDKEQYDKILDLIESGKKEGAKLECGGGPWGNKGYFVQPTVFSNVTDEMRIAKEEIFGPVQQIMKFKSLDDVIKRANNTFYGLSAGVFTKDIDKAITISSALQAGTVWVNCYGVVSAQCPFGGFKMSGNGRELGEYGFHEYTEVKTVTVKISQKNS
JMJD2E inh – inhibitors of human JMJD2E histone demethylase | JMJD2E catalytic domain, FDH-coupled NADH fluorescence (FDH is formaldehyde dehydrogenase) | AID 2147 | B2RXH2 | hit rate 1.6% among 230,000 | Potency, µM (titrated, usually from 57.1 µM), for the others: top-dose activity change, negative = inhibition, usual class: inhibitors;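 note: 0% = wells with enzyme and -100% = buffer wells without enzyme; nearly all actives have a fitted effect of over 50% in size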
HTT ATP protect – Huntington cell model cytoprotection by ATP luminescence. PC12 HTT-Q103 induced, cytoprotection, ATP luminescence, 40 h. Potency, µM (doses to about 56.4 µM), without a hit: cytoprotection (ATP increase), actives largely listed as activators. hit rate 0.14% among 230,000. AID 1471; active = well fitted curve in the direction sought with a large enough effect; inconclusive = small, poorly fitted or top-dose-only effect, or another doubt; inactive = no such curve, though single readings can be large; an effect the other way counts as inactive or inconclusive; note: % of control where 0% means no effect; nearly all actives have a fitted effect of over 45% in size
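Huntington model: PC12 line, ecdysone-inducible HTTQ103 exon1–GFP, tebufenozide 100 nM. Test articles in a dose series. Endpoint luminescence from cellular ATP.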
HttQ103 aggreg – mutant huntingtin aggregation inhibition | hit rate 1.1% among 220,000 | PC12 HttQ103-GFP aggregates, Acumen cytometry, 40 h | Potency, µM (top dose mostly 46.1 µM), without a hit: top-dose activity change, negative = inhibition, actives largely listed as inhibitors; active = well fitted curve in the direction sought with a large enough effect; inconclusive = small, poorly fitted or top-dose-only effect, or another doubt; inactive = no such curve, though single readings can be large; an effect the other way counts as inactive or inconclusive; note: % is set by controls: 0 for no effect and ±100 for the full control effect; nearly all actives have a fitted effect of over 60% in size
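Inducible Q103 Huntingtin exon 1–GFP PC12 line, 1500 cells/well in phenol red free DMEM with 5% equine and 5% calf serum. Tebufenozide 100 nM induced expression; compounds titrated; aggregates quantified by cytometry.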
Numbers without * were called inactive; [ ] = dose if it differs, or a comment. Unless noted, calls come from the whole dose curve; as a rule, active = well fitted inhibition curve with a large enough effect (not every such curve was filed as active); inconclusive = small, poorly fitted or top-dose-only effect, or another doubt; inactive = no such curve, though single readings can be large or run the other way. Potency is the fitted concentration of half-maximal effect.

What do the screens show for `CCO[C@H]1OC(C(=O)N2CCN(Cc3ccccc3)CC2)=C[C@@H](c2ccccc2)[C@@H]1CCCO`?
ALDH1A1 inh: -2%; JMJD2E inh: -3%; HTT ATP protect: 20%[10 µM]; HttQ103 aggreg: 18%[9.22 µM]

What do the screens show for `Cc1nn(CCC#N)c2nc(-c3ccccc3)cc(C(F)(F)F)c12`?
HPGD block: inconclusive; LMNA splice mod: 17%; ALDH1A1 inh: inconclusive; JMJD2E inh: inconclusive; HTT ATP protect: -1%; HttQ103 aggreg: inconclusive

How did COc1cc(SC)ccc1C(=O)OCC(=O)NC1CCCCC1 do in these assays?
LMNA splice mod: 18%[46 µM]; ALDH1A1 inh: -9%; JMJD2E inh: -23%; HTT ATP protect: 1%[10 µM]; HttQ103 aggreg: -4%

Results for CCCOc1ccc(C(=O)CCN2CCN(C(=O)OCC)CC2)cc1 ?
ALDH1A1 inh: 0.71µM*; JMJD2E inh: 2%; HTT ATP protect: 3%; HttQ103 aggreg: -13%

How did CCOC(=O)N1CCN(C(=O)c2ccc(OCC)cc2)CC1 do in these assays?
LMNA splice mod: 9%[46 µM]; ALDH1A1 inh: 2%; JMJD2E inh: 3%; HTT ATP protect: 12%[10 µM]; HttQ103 aggreg: 20%[9.22 µM]

What do the screens show for `CCCn1c(SCC(=O)c2ccc3c(c2)NC(=O)CO3)nc2ccccc21`?
HPGD block: -20%; LMNA splice mod: inconclusive; ALDH1A1 inh: 3.2µM*; JMJD2E inh: -2%; HttQ103 aggreg: -13%

What do the screens show for `Cc1nnn(-c2nonc2N)c1C(=O)N/N=C/c1cccc2ccccc12`?
HPGD block: inconclusive; LMNA splice mod: -3%; ALDH1A1 inh: 7%; JMJD2E inh: inconclusive; HTT ATP protect: -3%[10 µM]; HttQ103 aggreg: -3%

How did COCCNc1c2c(nc3c(-c4ccccc4)c(C)nn13)CCCC2 do in these assays?
HPGD block: -12%; LMNA splice mod: 1%; ALDH1A1 inh: -9%; JMJD2E inh: -28%; HTT ATP protect: -31%; HttQ103 aggreg: -31%

How did Cc1cc(C)n(-c2cc(N3CCN(C(=O)c4cccc(F)c4)CC3)ccc2[N+](=O)[O-])n1 do in these assays?
HPGD block: -13%; LMNA splice mod: inconclusive; ALDH1A1 inh: 4.5µM*; JMJD2E inh: 3%; HttQ103 aggreg: -3%

What do the screens show for `O=C(Nc1ccccc1)N1CCC2(CC1)CCN(C(=O)c1cnccn1)CC2`?
HPGD block: -6%; ALDH1A1 inh: -7%; HTT ATP protect: 3.5µM*

How did CCC(C)NC(=O)CSc1nc2c(sc3ccccc32)c(=O)n1CCCN1CCOCC1 (configuration not stated) do in these assays?
HPGD block: inconclusive; LMNA splice mod: 2%; ALDH1A1 inh: -9%; JMJD2E inh: 7%; HTT ATP protect: 15%[10 µM]; HttQ103 aggreg: 21%

What do the screens show for `Cc1cc(/C=N/n2cnnc2)c(C)n1-c1ccc(OCc2ccccc2F)cc1`?
HPGD block: inconclusive; LMNA splice mod: inconclusive; ALDH1A1 inh: inconclusive; JMJD2E inh: -9%; HTT ATP protect: -66%; HttQ103 aggreg: 10µM*

What do the screens show for `O=C(Nc1cccc(S(=O)(=O)N2CCCCC2)c1)c1ccc2c(=O)n3c(nc2c1)CCCCC3`?
LMNA splice mod: inconclusive; ALDH1A1 inh: 2.5µM*; JMJD2E inh: -3%; HTT ATP protect: 29%[10 µM]; HttQ103 aggreg: -9%

What do the screens show for `NNc1nc(-c2ccccc2)c2ccccc2n1`?
LMNA splice mod: -21%[46 µM]; ALDH1A1 inh: 1%; JMJD2E inh: -24%; HTT ATP protect: -54%; HttQ103 aggreg: -31%

What do the screens show for `CC(C)(C)c1cc(/C=C(\C#N)C(N)=S)cc(C(C)(C)C)c1O`?
HPGD block: inconclusive; LMNA splice mod: inconclusive; ALDH1A1 inh: 2.8µM*; JMJD2E inh: inconclusive; HTT ATP protect: -50%

What do the screens show for `CN(C)S(=O)(=O)c1cccc(NC(=O)COC(=O)c2ccc([N+](=O)[O-])o2)c1`?
HPGD block: -12%; LMNA splice mod: 6%; ALDH1A1 inh: 20µM*; JMJD2E inh: -6%; HTT ATP protect: 5%[10 µM]; HttQ103 aggreg: 14%

What do the screens show for `COc1ccc(NC(=O)N2CCCC3(CCN(C(=O)c4c(C)noc4C)CC3)C2)cc1`?
HPGD block: -7%; ALDH1A1 inh: -5%; HTT ATP protect: -7%

Results for O=[N+]([O-])c1ccc(Nc2nc(NC3CCCCC3)nc(N3CCCC3)n2)cc1 ?
ALDH1A1 inh: 13µM*; JMJD2E inh: -1%; HTT ATP protect: -86%; HttQ103 aggreg: inconclusive

Results for CC1Cc2ccccc2N1C(=S)NC(=O)c1ccco1 (configuration not stated) ?
LMNA splice mod: 5%[46 µM]; ALDH1A1 inh: 22µM*; JMJD2E inh: 4%; HTT ATP protect: -23%; HttQ103 aggreg: -2%

How did Cc1c(/C(O)=C2/C(=O)C(=O)N(Cc3cccnc3)C2c2cccs2)cnn1-c1ccccc1 (configuration not stated) do in these assays?
HPGD block: 20µM*; LMNA splice mod: -3%; ALDH1A1 inh: 1.1µM*; JMJD2E inh: -2%; HTT ATP protect: -26%; HttQ103 aggreg: 3%

What do the screens show for `CC(=O)[C@H]1[C@@H]2C(=O)N(c3cccc(Cl)c3)C(=O)[C@@H]2[C@H]2c3ccccc3C=CN21`?
HPGD block: 35µM*; LMNA splice mod: 11%; ALDH1A1 inh: 7.9µM*; JMJD2E inh: inconclusive; HTT ATP protect: -24%; HttQ103 aggreg: 6%

How did COc1ccccc1/C=C/C(=O)OCc1nc2ccccc2c(=O)[nH]1 do in these assays?
LMNA splice mod: 2%[46 µM]; ALDH1A1 inh: inconclusive; JMJD2E inh: 7%; HTT ATP protect: -52%; HttQ103 aggreg: 27%

How did O=C(CC(c1ccccc1)c1ccccc1)NCC1CCCO1 (configuration not stated) do in these assays?
HPGD block: 7.9µM*; LMNA splice mod: 6%; ALDH1A1 inh: -3%; JMJD2E inh: 5%; HTT ATP protect: -2%; HttQ103 aggreg: 12%

What do the screens show for `C=CCn1c(O)c(N=NC(=S)Nc2ccc(OC)cc2)c2ccccc21`?
HPGD block: -14%; LMNA splice mod: inconclusive; ALDH1A1 inh: inconclusive; JMJD2E inh: 14%; HttQ103 aggreg: inconclusive

How did CCC(C)c1ccc(NC(=O)COc2c(F)c(F)c(C(F)(F)F)c(F)c2F)cc1 (configuration not stated) do in these assays?
HPGD block: 1%; LMNA splice mod: 2%; ALDH1A1 inh: inconclusive; JMJD2E inh: -3%; HTT ATP protect: 5%[10 µM]; HttQ103 aggreg: 9%

How did COc1ccccc1NC(=O)C1=C(C)NC(SCC(=O)c2ccccc2)=C(C#N)C1c1ccco1 (configuration not stated) do in these assays?
HPGD block: inconclusive; LMNA splice mod: -5%; ALDH1A1 inh: 14µM*; JMJD2E inh: -24%; HTT ATP protect: -14%[10 µM]; HttQ103 aggreg: 7%

Results for Cc1ccccc1OCCNC(=S)Nc1ccccc1 ?
HPGD block: -22%; LMNA splice mod: -4%; ALDH1A1 inh: 8%; JMJD2E inh: 1%; HTT ATP protect: -5%; HttQ103 aggreg: -25%

What do the screens show for `COC(=O)C1=C(C(=O)OC)C(c2cc(Cl)ccc2O)c2sc(=O)[nH]c2S1` (configuration not stated)?
HPGD block: 20µM*; LMNA splice mod: 5%; ALDH1A1 inh: 32µM*; JMJD2E inh: -12%; HTT ATP protect: -9%; HttQ103 aggreg: -9%
